# Results taken from paper PMC7862700, “An all-to-all approach to the identification of sequence-specific readers for epigenetic DNA modifications on cytosine”.
# Tests used:
# Experiment in all cases: DAPPL (digital affinity profiling via proximity ligation, sequencing); 10 mM Tris-HCl pH 7.5, 50 mM NaCl, 1 mM DTT, 4% glycerol, room temperature, 30 min; GST-TFs on glutathione beads, 16-mer random dsDNA library, 0.1% formaldehyde crosslink after washing; high values mean tight binding
# FLI1 = target: T1, FLI1 (Homo sapiens, UniProt Q01543 1-452); details: protein: recombinant; tags: N-terminal GST; dsDNA, one strand shown
# T1 sequence: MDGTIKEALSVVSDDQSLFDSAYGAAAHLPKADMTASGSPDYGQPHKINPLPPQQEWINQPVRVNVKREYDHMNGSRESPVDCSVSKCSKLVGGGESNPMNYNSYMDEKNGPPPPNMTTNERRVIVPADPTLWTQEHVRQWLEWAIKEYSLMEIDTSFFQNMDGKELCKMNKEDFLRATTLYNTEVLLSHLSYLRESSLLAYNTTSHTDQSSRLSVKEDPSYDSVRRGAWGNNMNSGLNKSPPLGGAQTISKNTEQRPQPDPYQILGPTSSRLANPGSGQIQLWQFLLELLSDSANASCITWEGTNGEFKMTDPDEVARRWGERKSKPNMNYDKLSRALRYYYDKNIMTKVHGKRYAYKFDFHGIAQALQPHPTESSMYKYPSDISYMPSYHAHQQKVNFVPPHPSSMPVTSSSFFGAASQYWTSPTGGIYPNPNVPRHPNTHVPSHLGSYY
# In short: (§1)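 GST fusions of human transcription factors were expressed in yeast and captured with glutathione beads. Once given DNA barcodes and pooled alongside a tag-only sample, they were incubated for 30 min at room temperature with 200 nmole of a random double-stranded 16-mer DNA library in Tris/NaCl/DTT/glycerol buffer, then washed, crosslinked (0.1% formaldehyde), proximity-ligated, PCR-amplified and sequenced on an Illumina NextSeq500. The binding signal of each hexamer is its read frequency for a factor divided by its frequency for the tag-only sample.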
# ELK1 = target: T2, ELK1 (Homo sapiens, UniProt P19419 1-428); details: protein: recombinant; tags: N-terminal GST; dsDNA, one strand shown
# T2 sequence: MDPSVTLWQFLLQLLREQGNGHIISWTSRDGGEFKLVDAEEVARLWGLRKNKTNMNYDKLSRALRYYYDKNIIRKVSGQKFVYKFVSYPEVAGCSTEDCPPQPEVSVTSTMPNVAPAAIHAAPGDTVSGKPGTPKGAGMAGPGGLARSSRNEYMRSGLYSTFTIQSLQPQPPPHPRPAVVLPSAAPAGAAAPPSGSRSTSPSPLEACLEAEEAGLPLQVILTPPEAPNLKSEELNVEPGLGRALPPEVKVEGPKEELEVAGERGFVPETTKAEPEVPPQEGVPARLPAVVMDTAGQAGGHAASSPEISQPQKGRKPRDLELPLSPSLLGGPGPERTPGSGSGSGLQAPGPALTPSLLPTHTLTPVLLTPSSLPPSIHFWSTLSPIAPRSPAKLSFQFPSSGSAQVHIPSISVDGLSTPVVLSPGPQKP
# In short: as §1
# GABPA = target: T3, GABPA (Homo sapiens, UniProt Q06546 1-454); details: protein: recombinant; tags: N-terminal GST; dsDNA, one strand shown
# T3 sequence: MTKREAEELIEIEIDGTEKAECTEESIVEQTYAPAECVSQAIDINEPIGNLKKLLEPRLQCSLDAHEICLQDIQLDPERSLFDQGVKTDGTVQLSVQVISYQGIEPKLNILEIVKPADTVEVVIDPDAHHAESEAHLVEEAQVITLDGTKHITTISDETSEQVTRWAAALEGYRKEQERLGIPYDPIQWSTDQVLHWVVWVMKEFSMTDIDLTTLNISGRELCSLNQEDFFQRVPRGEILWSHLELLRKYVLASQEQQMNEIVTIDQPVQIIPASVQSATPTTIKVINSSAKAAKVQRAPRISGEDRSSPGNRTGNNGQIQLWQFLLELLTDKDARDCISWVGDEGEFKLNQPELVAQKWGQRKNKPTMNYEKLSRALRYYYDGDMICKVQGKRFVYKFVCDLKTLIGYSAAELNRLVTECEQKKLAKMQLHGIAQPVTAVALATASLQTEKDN
# In short: as §1
# ERG = target: T4, ERG (Homo sapiens, UniProt P11308 1-479); details: protein: recombinant; tags: N-terminal GST; dsDNA, one strand shown
# T4 sequence: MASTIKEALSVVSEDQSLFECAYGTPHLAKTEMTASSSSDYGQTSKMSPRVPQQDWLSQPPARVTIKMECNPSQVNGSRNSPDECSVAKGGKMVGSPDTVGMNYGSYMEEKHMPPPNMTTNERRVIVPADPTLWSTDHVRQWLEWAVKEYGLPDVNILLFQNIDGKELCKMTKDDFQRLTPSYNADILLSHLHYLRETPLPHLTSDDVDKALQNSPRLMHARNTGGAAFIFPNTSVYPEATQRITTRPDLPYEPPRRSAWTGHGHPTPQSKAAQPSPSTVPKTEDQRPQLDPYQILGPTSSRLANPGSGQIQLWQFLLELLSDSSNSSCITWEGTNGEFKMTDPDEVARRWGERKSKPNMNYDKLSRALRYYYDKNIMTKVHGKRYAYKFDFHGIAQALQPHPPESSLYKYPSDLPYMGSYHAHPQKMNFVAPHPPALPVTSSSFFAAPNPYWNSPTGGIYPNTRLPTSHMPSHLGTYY
# In short: as §1
# ELF1 = ELF1 (Homo sapiens, UniProt P32519 1-619); details: protein: recombinant; tags: N-terminal GST; dsDNA, one strand shown
# In short: as §1
# EHF = target: T5, EHF (Homo sapiens, UniProt Q9NZC4 1-300); details: protein: recombinant; tags: N-terminal GST; dsDNA, one strand shown
# T5 sequence: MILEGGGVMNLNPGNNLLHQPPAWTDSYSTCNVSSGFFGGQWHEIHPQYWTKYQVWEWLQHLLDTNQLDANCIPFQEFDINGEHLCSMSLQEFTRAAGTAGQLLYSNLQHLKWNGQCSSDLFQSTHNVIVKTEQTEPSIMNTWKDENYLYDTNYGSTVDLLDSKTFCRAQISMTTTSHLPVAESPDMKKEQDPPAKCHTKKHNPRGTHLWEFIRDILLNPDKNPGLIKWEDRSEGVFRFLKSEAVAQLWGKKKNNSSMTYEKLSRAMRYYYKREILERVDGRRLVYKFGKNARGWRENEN
# In short: as §1
# SPI1 = SPI1 (Homo sapiens, UniProt P17947 1-270); details: protein: recombinant; tags: N-terminal GST; dsDNA, one strand shown
# In short: as §1
# SPIB = SPIB (Homo sapiens, UniProt Q01892 1-262); details: protein: recombinant; tags: N-terminal GST; dsDNA, one strand shown
# In short: as §1
# ELK3 = target: T6, ELK3 (Homo sapiens, UniProt P41970 1-407); details: protein: recombinant; tags: N-terminal GST; dsDNA, one strand shown
# T6 sequence: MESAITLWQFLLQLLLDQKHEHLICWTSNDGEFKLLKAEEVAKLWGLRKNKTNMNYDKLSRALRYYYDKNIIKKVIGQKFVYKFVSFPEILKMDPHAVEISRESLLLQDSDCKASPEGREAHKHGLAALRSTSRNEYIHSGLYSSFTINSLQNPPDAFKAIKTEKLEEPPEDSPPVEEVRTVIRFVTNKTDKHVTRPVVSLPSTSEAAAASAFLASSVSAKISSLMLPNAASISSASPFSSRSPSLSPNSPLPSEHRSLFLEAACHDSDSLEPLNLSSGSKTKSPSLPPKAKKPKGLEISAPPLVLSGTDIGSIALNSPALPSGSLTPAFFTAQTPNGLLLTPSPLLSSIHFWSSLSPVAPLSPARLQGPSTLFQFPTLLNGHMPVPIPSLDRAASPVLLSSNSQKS
# In short: as §1
# FEV = target: T7, FEV (Homo sapiens, UniProt Q99581 1-238); details: protein: recombinant; tags: N-terminal GST; dsDNA, one strand shown
# T7 sequence: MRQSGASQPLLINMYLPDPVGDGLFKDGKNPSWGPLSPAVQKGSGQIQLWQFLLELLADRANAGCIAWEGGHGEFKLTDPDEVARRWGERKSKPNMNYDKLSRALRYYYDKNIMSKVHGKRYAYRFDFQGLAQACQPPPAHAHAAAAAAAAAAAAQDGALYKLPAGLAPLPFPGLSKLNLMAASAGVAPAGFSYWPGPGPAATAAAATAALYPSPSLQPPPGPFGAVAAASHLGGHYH
# In short: as §1
# ETV5 = ETV5 (Homo sapiens, UniProt P41161 1-510); details: protein: recombinant; tags: N-terminal GST; dsDNA, one strand shown
# In short: as §1
# HSF1 = HSF1 (Homo sapiens, UniProt Q00613 1-529); details: protein: recombinant; tags: N-terminal GST; chain copies: 3; dsDNA, one strand shown
# In short: as §1
# SPIC = target: T8, SPIC (Homo sapiens, UniProt Q8N5J4 1-248); details: protein: recombinant; tags: N-terminal GST; dsDNA, one strand shown
# T8 sequence: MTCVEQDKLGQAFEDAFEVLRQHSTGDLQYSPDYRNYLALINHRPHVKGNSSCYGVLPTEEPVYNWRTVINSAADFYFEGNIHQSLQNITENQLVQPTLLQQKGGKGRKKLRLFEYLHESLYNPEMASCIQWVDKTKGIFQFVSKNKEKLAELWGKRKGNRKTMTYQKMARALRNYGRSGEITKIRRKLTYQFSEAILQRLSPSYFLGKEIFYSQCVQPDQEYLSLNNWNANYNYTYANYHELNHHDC
# In short: as §1
# ELF4 = ELF4 (Homo sapiens, UniProt Q99607 1-663); details: protein: recombinant; tags: N-terminal GST; dsDNA, one strand shown
# In short: as §1
# ELK4 = target: T9, ELK4 (Homo sapiens, UniProt P28324-2 1-405); details: protein: recombinant; tags: N-terminal GST; dsDNA, one strand shown
# T9 sequence: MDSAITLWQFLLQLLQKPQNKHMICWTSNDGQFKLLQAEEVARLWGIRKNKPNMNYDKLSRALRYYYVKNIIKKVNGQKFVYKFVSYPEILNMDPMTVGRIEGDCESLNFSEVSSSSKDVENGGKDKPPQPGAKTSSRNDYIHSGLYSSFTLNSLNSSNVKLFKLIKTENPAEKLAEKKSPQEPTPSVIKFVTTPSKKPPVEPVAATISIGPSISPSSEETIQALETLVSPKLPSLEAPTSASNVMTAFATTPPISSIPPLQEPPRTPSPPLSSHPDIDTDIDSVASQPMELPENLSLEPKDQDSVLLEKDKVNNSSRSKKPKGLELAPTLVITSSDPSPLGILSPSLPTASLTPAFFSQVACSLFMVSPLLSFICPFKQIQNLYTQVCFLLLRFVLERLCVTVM
# In short: as §1
# ETV2 = target: T10, ETV2 (Homo sapiens, UniProt O00321 1-342); details: protein: recombinant; tags: N-terminal GST; dsDNA, one strand shown
# T10 sequence: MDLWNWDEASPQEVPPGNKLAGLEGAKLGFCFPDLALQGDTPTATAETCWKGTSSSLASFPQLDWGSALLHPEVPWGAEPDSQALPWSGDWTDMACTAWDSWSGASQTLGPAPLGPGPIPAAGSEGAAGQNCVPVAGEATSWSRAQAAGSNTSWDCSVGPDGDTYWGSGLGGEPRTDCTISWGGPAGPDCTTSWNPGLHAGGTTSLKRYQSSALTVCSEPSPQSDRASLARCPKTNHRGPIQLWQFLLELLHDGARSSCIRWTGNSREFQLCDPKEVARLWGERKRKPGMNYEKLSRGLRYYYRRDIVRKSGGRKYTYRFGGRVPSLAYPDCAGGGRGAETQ
# In short: as §1
# ELF3 = target: T11, ELF3 (Homo sapiens, UniProt P78545 1-371); details: protein: recombinant; tags: N-terminal GST; dsDNA, one strand shown
# T11 sequence: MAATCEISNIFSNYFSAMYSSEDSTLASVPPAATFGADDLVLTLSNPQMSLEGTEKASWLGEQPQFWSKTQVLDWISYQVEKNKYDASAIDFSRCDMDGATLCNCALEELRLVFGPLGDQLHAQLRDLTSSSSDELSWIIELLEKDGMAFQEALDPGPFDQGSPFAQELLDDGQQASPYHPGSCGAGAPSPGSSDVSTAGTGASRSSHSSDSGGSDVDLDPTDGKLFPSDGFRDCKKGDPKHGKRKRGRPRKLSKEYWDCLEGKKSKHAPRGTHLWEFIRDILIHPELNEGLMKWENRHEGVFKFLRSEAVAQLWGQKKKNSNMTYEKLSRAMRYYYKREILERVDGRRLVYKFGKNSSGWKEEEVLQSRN
# In short: as §1
# CRX = CRX (Homo sapiens, UniProt O43186 1-299); details: protein: recombinant; tags: N-terminal GST; dsDNA, one strand shown
# In short: as §1
# ETV1 = ETV1 (Homo sapiens, UniProt P50549 1-477); details: protein: recombinant; tags: N-terminal GST; dsDNA, one strand shown
# In short: as §1
# Chain of ELF4 (Q99607 whole entry): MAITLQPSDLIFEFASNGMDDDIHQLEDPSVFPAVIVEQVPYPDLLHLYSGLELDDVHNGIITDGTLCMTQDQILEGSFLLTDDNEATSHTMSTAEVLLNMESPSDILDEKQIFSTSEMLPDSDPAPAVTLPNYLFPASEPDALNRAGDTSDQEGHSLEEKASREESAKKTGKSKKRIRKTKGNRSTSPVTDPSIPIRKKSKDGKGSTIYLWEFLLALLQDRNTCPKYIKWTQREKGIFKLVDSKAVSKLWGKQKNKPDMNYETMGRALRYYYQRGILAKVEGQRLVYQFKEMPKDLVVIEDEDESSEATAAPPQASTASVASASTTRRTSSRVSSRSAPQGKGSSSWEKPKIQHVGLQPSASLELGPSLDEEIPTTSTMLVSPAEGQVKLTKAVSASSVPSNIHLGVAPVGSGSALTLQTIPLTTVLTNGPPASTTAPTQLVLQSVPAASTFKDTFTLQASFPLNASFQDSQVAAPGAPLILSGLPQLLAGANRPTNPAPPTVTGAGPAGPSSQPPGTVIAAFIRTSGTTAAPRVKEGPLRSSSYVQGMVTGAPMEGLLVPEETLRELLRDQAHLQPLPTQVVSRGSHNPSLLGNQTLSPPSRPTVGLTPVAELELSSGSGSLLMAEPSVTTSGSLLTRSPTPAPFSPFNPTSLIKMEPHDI
# Chain of SPIB (Q01892 whole entry): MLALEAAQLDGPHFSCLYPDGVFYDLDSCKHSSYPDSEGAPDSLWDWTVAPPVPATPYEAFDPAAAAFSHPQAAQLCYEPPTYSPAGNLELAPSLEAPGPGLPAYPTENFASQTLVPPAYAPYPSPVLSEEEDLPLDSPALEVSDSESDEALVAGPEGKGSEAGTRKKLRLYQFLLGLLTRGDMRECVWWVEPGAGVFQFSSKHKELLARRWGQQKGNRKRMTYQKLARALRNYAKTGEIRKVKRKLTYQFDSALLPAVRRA
# Chain of HSF1 (Q00613 whole entry): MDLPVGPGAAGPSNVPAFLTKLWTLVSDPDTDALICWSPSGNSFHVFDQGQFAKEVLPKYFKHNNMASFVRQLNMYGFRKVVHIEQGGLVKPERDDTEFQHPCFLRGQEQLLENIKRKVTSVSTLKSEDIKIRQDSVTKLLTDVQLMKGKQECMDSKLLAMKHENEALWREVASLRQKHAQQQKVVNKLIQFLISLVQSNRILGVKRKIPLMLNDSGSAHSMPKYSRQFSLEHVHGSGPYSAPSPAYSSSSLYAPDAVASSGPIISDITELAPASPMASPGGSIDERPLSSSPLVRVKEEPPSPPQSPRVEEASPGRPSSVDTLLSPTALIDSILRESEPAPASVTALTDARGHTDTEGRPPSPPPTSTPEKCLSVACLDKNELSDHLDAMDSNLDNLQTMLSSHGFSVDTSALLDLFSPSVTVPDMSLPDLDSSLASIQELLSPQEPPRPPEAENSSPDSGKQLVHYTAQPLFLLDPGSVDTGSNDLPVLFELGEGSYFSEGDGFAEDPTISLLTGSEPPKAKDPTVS
# Chain of CRX (O43186 whole entry): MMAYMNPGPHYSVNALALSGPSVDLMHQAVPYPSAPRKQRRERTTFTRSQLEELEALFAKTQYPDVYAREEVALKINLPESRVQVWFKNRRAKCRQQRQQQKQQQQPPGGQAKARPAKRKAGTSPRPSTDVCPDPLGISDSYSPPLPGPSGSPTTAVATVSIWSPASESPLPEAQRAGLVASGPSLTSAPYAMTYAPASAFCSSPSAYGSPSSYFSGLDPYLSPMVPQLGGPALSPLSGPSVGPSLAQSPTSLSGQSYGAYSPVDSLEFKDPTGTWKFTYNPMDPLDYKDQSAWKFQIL
# Chain of ETV1 (P50549 whole entry): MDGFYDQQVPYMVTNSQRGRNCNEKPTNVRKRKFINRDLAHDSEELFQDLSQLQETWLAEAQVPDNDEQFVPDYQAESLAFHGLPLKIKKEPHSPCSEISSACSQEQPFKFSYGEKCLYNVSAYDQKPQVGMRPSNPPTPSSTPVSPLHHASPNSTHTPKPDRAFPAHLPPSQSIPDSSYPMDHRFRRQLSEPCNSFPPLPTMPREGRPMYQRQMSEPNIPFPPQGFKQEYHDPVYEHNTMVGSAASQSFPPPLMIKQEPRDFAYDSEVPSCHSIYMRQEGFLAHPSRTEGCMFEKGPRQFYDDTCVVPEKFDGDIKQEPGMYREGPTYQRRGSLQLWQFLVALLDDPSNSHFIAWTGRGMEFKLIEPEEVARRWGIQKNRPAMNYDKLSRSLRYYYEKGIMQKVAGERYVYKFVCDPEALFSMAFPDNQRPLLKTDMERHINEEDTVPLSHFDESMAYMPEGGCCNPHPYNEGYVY
# Chain of ETV5 (P41161 whole entry): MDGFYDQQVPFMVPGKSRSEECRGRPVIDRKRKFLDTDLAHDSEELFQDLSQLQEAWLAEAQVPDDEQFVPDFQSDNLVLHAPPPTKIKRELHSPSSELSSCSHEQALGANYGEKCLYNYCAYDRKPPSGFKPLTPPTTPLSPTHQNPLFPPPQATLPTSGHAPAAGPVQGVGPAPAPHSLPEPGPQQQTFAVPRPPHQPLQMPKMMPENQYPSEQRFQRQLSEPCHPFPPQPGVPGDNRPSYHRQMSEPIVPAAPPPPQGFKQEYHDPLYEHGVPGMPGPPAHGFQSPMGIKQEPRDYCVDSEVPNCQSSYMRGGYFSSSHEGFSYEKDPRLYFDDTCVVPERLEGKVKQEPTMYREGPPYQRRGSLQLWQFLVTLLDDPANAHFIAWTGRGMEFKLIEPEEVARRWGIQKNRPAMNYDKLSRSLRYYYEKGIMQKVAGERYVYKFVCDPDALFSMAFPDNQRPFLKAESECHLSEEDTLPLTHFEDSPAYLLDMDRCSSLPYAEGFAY
# Chain of ELF1 (P32519 whole entry): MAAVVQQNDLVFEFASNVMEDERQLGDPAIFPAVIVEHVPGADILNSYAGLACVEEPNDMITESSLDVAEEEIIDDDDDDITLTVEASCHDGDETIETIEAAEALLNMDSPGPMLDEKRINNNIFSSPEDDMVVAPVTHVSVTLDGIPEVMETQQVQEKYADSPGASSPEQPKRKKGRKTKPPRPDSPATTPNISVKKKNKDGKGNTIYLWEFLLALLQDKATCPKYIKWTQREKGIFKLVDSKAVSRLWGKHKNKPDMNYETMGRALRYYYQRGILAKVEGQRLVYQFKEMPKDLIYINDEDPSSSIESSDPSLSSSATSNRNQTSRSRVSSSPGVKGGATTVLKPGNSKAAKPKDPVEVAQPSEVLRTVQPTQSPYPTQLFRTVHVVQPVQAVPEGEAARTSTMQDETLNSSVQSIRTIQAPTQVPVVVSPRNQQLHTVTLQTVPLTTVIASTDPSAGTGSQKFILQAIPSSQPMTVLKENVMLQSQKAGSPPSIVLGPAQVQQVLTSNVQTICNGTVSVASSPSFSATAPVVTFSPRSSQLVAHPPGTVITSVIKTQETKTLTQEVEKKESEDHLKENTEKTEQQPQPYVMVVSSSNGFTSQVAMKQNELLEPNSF
sequence,measurement,setting,value
TCCGAC,binding signal,FLI1,"1.42 fold enrichment (6-mer frequency, TF over GST control)"
same,binding signal,ELK1,"1.47 fold enrichment (6-mer frequency, TF over GST control)"
same,binding signal,GABPA,"1.32 fold enrichment (6-mer frequency, TF over GST control)"
same,binding signal,ERG,"1.46 fold enrichment (6-mer frequency, TF over GST control)"
same,binding signal,ELF1,"1.42 fold enrichment (6-mer frequency, TF over GST control)"
same,binding signal,EHF,"1.46 fold enrichment (6-mer frequency, TF over GST control)"
same,binding signal,SPI1,"1.37 fold enrichment (6-mer frequency, TF over GST control)"
same,binding signal,SPIB,"1.46 fold enrichment (6-mer frequency, TF over GST control)"
same,binding signal,ELK3,"1.56 fold enrichment (6-mer frequency, TF over GST control)"
same,binding signal,FEV,"1.68 fold enrichment (6-mer frequency, TF over GST control)"
same,binding signal,ETV5,"1.44 fold enrichment (6-mer frequency, TF over GST control)"
same,binding signal,HSF1,"1.23 fold enrichment (6-mer frequency, TF over GST control)"
same,binding signal,SPIC,"1.59 fold enrichment (6-mer frequency, TF over GST control)"
same,binding signal,ELF4,"1.44 fold enrichment (6-mer frequency, TF over GST control)"
same,binding signal,ELK4,"1.43 fold enrichment (6-mer frequency, TF over GST control)"
same,binding signal,ETV2,"1.35 fold enrichment (6-mer frequency, TF over GST control)"
same,binding signal,ELF3,"1.47 fold enrichment (6-mer frequency, TF over GST control)"
same,binding signal,CRX,"1.25 fold enrichment (6-mer frequency, TF over GST control)"
same,binding signal,ETV1,"1.55 fold enrichment (6-mer frequency, TF over GST control)"
